Measurements: PubChem BioAssay (NCATS)
“And” between values parts separate entries of the source, which are not always exact repeats. Equal values may be shown once. Records with an inconclusive call do not appear. A call without a number means that no potency is given here. The source made the active and inactive calls. Unless noted, calls come from the whole dose curve; as a rule, active = well fitted curve in the direction sought with a large enough effect; inconclusive = small, poorly fitted or top-dose-only effect, or another doubt; inactive = no such curve, though single readings can be large; an effect the other way counts as inactive or inconclusive.

Columns and labels:
[1] = target: Calcium and integrin-binding protein 1 (Homo sapiens) (UniProt Q99828); assay: Primary qHTS for Identification of Calcium Integrin Binding Protein 1 (CIB1) Competitor (AID 1508620); details: CIB1-GST / FITC-alphaIIb peptide fluorescence polarization; series mostly up to 57.7 µM;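 note: GST tagged CIB1 binding a fluorescein labelled alphaIIb integrin peptide tracer; top concentration of the series differs between compounds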
Sequence of Calcium and integrin-binding protein 1 (Homo sapiens) (Q99828 whole entry, looked up): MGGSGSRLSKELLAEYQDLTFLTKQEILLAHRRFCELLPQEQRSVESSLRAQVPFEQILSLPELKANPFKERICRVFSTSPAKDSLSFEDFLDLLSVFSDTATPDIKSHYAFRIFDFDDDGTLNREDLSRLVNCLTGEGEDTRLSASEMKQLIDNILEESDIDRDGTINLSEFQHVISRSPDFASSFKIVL
Procedure, shortened: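 Fluorescence polarization competition: CIB1-GST (1 uM final) preincubated with compound 15 min at room temperature, then FITC-labeled alphaIIb peptide (100 nM final) added for another 15 min. Polarization read at Ex 480/Em 540.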

[2] = Primary qHTS for small molecule stabilizers of the endoplasmic reticulum resident proteome: Secreted ER Calcium Modulated Protein (SERCaMP) assay (AID 1508630); details: SH-SY5Y GLuc-SERCaMP (Gaussia luciferase released on ER calcium loss) secretion, thapsigargin, luminescence; series mostly up to 38.4 µM
Procedure, shortened: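 GLuc-SERCaMP-expressing SH-SY5Y cells, pretreated 16 h with compound, are challenged with thapsigargin to empty ER calcium stores; after 4 h, coelenterazine is added directly to the medium and luminescence is imaged.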

[3] = target: Cytochrome P450 2D6 (Homo sapiens) (UniProt P10635); assay: Cytochrome P450 family 2 subfamily D member 6 (CYP2D6) small molecule antagonists: luciferase biochemical (cell-free) qHTS assay (AID 1645840; active = well fitted curve in the direction sought with a large enough effect in the repeat runs; an effect the other way counts as inactive or inconclusive; note: nearly all actives have a fitted effect of over 55% in size; note: potency is the fitted concentration of half-maximal effect); details: P450-Glo CYP2D6 enzyme, luciferin luminescence, 1 h; series mostly up to 57.4 µM
Sequence of Cytochrome P450 2D6 (Homo sapiens) (P10635 whole entry, looked up): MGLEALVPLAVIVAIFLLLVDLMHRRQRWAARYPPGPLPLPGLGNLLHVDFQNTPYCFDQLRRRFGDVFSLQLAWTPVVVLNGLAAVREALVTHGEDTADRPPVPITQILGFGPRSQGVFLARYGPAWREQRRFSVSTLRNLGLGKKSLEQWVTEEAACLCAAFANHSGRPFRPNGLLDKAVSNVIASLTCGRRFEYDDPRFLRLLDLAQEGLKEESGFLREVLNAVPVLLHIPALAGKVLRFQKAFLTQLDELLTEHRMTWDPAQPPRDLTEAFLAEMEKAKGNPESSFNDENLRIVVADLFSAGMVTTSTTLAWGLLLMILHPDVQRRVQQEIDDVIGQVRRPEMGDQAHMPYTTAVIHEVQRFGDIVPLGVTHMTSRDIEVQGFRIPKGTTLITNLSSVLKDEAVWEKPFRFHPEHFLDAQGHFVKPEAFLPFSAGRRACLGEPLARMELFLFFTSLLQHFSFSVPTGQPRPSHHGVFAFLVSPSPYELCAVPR
Procedure, shortened: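 P450-Glo luminescent screen: recombinant CYP2D6 enzyme–proluciferin substrate mix preincubated with compound 10 min at room temperature, then NADPH regeneration added for 1 h at room temperature. Detection reagent added for 20 min; luciferin light read as relative luminescence units.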

[4] = Primary qHTS for inhibitors of nuclear receptor binding SET domain protein 2 (NSD2) in an isogenic RCH-ACV NSD2 p.E1099K mutant (9B) (AID 1645876); details: RCH-ACV NSD2 E1099K (9B) viability, CellTiter-Glo, 72 h; series mostly up to 44.9 µM; note: nearly all actives have a fitted effect of over 70% in size; note: potency is the fitted concentration of half-maximal effect
[5] = Primary qHTS for inhibitors of nuclear receptor binding SET domain protein 2 (NSD2) in an RCH-ACV wild type WT cells (2C) (AID 1645877); details: RCH-ACV (leukaemia line) NSD2 WT (2C) viability, CellTiter-Glo, 72 h; series mostly up to 44.9 µM; note: nearly all actives have a fitted effect of over 70% in size; note: potency is the fitted concentration of half-maximal effect
[6] = target: N-terminal Xaa-Pro-Lys N-methyltransferase 1 (Homo sapiens) (UniProt Q9BV86); assay: Confirmatory qHTS for Inhibitors of N-terminal methyltransferase 1 (NTMT1): MTaseGlo Assay (AID 1645874); details: NTMT1 enzyme, MTase-Glo SAH luminescence; series mostly up to 100 µM;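 note: luminescence from SAH made as NTMT1 methylates SPKRIA peptide using SAM; nearly all actives have a fitted effect of over 65% in size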
Sequence of N-terminal Xaa-Pro-Lys N-methyltransferase 1 (Homo sapiens) (Q9BV86 whole entry, looked up): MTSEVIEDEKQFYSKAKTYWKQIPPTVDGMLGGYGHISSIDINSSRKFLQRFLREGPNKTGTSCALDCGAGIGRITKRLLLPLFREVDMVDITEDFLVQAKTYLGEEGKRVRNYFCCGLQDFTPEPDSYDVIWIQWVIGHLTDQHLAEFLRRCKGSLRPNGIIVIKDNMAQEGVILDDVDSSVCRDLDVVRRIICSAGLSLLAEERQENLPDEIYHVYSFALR
Procedure, shortened: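 Luminescent MTase-Glo read-out of SAH. 125 nM NTMT1, 100 uM SAM, 1 uM SPKRIA substrate, 30 min RT reaction after 15 min compound preincubation. Normalized to no-enzyme and DMSO controls; Hill fit.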

[7] = target: Cytochrome P450 2C9 (Homo sapiens) (UniProt P11712); assay: Cytochrome P450 family 2 subfamily C member 9 (CYP2C9) small molecule antagonists: luciferase biochemical (cell-free) qHTS assay (AID 1645842; active = well fitted curve in the direction sought with a large enough effect in the repeat runs; an effect the other way counts as inactive or inconclusive; note: nearly all actives have a fitted effect of over 55% in size; note: potency is the fitted concentration of half-maximal effect); details: P450-Glo CYP2C9 enzyme assay, luciferin luminescence; series mostly up to 57.4 µM
Sequence of Cytochrome P450 2C9 (Homo sapiens) (P11712 whole entry, looked up): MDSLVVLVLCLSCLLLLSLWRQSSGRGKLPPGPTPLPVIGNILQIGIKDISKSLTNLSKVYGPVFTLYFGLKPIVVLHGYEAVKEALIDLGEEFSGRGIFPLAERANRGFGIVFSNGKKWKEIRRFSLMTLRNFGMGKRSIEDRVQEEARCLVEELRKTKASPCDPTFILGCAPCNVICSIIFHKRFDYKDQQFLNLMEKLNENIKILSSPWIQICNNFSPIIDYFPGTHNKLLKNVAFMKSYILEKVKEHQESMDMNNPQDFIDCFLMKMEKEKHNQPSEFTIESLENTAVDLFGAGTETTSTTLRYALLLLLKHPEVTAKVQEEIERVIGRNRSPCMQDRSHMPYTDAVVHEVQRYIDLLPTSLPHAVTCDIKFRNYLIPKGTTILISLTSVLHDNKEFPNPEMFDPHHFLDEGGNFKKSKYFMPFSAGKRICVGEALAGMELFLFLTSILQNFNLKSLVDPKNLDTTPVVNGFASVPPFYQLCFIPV
Procedure, shortened: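 Luminescence, after 20 min with luciferin detection reagent, reflected CYP2C9 turnover during a 1 h NADPH-driven reaction at 37C. Enzyme-substrate mix contained 0.4% bovine serum albumin and was preincubated with compound 10 min at room temperature.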

SMILES | Potency [1] | Potency [2] | Potency [3] | Potency [4] | Potency [5] | Potency [6] | Potency [7]
CC(C)n1nc(-c2ccc3oc(N)nc3c2)c2c(N)ncnc21 | inactive | inactive | inactive | 36.5 nM (active) and 29.5 nM (active) | 36.5 nM (active) and 33.2 nM (active) | – | –
COc1cc(Nc2ncc(F)c(Nc3ccc4c(n3)NC(=O)C(C)(C)O4)n2)cc(OC)c1OC | inactive | inactive | – | 817 nM (active) and 4.61 µM (active) | 1.03 µM (active) and 5.17 µM (active) | inactive | –
Cc1c(NC(=O)c2ccc(C(C)(C)C)cc2)cccc1-c1cn(C)c(=O)c(Nc2ccc(C(=O)N3CCOCC3)cc2)n1 | inactive | inactive | inactive | inactive | – | – | 2.13 µM (active)
CCS(=O)(=O)N1CC(CC#N)(n2cc(-c3ncnc4[nH]ccc34)cn2)C1 | inactive | inactive | inactive | 18.6 µM (active) | 16.6 µM (active) | – | inactive
Cc1ccc(Nc2cc(-c3cccc(N4C(=O)c5ccccc5C4=O)c3)ncn2)cc1NS(C)(=O)=O | inactive | inactive | inactive | 16.6 µM (active) | 18.6 µM (active) | – | 1.07 µM (active)
CS(=O)c1ccc(-c2nc(-c3ccc(F)cc3)c(-c3ccncc3)[nH]2)cc1 (centres undefined) | inactive | inactive | 6.74 µM (active) | 18.6 µM (active) | – | – | 0.952 µM (active)
Cc1ccc(C(C)(O)c2nc3ccccc3s2)c(C)c1 (centres undefined) | inactive | inactive | – | – | – | – | 3.01 µM (active)
CC1CCC(C(=O)N(c2cc(C#CC(C)(C)C)sc2C(=O)O)C2CCC(O)CC2)CC1 (centres undefined) | inactive | inactive | – | 20.9 µM (active) | 16.6 µM (active) | – | inactive
COCCOC(=O)C1=C(C)NC2=C(C(=O)CC(c3ccccc3OC)C2)C1c1cccc(O)c1 (centres undefined) | inactive | inactive | 10.7 µM (active) | 4.68 µM (active) and 3.65 µM (active) | 3.72 µM (active) and 3.25 µM (active) | – | 1.69 µM (active)
O=c1c(O)c(-c2ccc(O)cc2)oc2cc(O)cc(O)c12 | inactive | inactive | – | 23.5 µM (active) | – | – | –
Cn1c(N2CCCCS2(=O)=O)nc(C(=O)NCc2ccc(F)cc2)c(O)c1=O | inactive | inactive | inactive | inactive | inactive | – | inactive
CC(C)(C)c1cc(C(=O)O)c(NC(=O)Nc2ccc3[nH]ncc3c2)s1 | inactive | inactive | 3.38 µM (active) | inactive | inactive | – | 0.477 µM (active)
CC1(C)Cc2c(sc(NC(=S)NC(=O)c3ccccc3)c2C(=O)O)CO1 | inactive | inactive | inactive | inactive | inactive | – | 19 µM (active)
COc1cc(N2CCC(N3CCN(C)CC3)CC2)ccc1Nc1ncnc(Nc2ccccc2S(=O)(=O)C(C)C)n1 | inactive | inactive | inactive | 6.49 µM (active) and 9.34 µM (active) | 18.4 µM (active) and 10.5 µM (active) | – | inactive
COc1cc(NC(=O)c2ccc(-c3ccc(Cl)cc3)o2)cc(OC)c1 | inactive | inactive | – | inactive | – | – | 8.49 µM (active)
COc1cc2ncnc(-n3nc(-c4ccccn4)nc3N)c2cc1OC | inactive | inactive | 7.56 µM (active) | 1.59 µM (active) | 2.52 µM (active) | – | –
CC(C)(C)NC(=O)Nc1cccc(Nc2ncc(F)c(NC(C)(C)CO)n2)c1 | inactive | inactive | – | 5.78 µM (active) | 2.63 µM (active) | – | 23.9 µM (active)
c1ccc2c(-c3cnn4cc(-c5ccc(N6CCNCC6)cc5)cnc34)ccnc2c1 | inactive | inactive | inactive | 2.63 µM (active) | 2.09 µM (active) | – | inactive
NC(=O)c1cccc(-c2cc(Nc3ccc(OC(F)(F)F)cc3)ncn2)c1 | inactive | inactive | 26.8 µM (active) | 20.5 µM (active) and 14.8 µM (active) | 23 µM (active) and 13.2 µM (active) | – | 15.1 µM (active)
CCOC(=O)C1=C(N)Oc2ccc(Br)cc2C1C(C#N)C(=O)OCC (centres undefined) | inactive | inactive | 13.5 µM (active) and 16.9 µM (active) and 23.9 µM (active) | inactive | inactive | – | 6.01 µM (active) and 12 µM (active) and 10.7 µM (active)
O=C1C[C@@H](c2ccc(O)cc2)Oc2cc(O)cc(O)c21 | inactive | inactive | – | inactive | – | – | 5.35 µM (active)
